Assay outcomes (PubChem BioAssay)
Most compounds without a hit are left out; they make up all but 3.3% or so of the library.
Tau FP inhib – tau fibrillization inhibition (FP); Potency, µM (titrated, usually from 57.7 µM), for the others: at the highest dose activity, negative = inhibition, actives largely listed as inhibitors; P10636; K18 P301L tau heparin fibrillization, Alexa594 FP, 6 h; hit rate 0.39% among 280,000; note: nearly all actives have a fitted effect of over 55% in size
Target sequence (P10636 561-689 P618L limits assumed): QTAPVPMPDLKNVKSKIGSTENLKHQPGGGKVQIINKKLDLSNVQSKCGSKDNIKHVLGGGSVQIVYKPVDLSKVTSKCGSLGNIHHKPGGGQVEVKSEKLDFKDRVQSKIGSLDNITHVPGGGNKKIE
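FP of Alexa 594-tau after heparin (20 uM) induction. Substrate: human K18 P301L, 15 uM unlabeled, 0.24 uM labeled. Buffer 100 mM sodium acetate pH 7. 6 hr, 37 C.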
KinaseGlo FLuc – blocks Kinase-Glo luciferase, a counter-screen artifact | Potency, µM (titrated, usually from 38.3 µM), inactives show at the highest dose activity change, negative = inhibition, actives largely listed as inhibitors | Kinase-Glo luciferase, ATP luminescence, 8 min | hit rate 0.28% among 200,000 | Q27757; note: nearly all actives have a fitted effect of over 60% in size
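Inhibition of Kinase-Glo luciferase light generation was assessed at 10 uM ATP in pH 7.2 imidazole buffer, with luminescence measured after eight minutes at ambient temperature.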
Tau ThT inhib – blocks human tau fibril formation measured by thioflavin T; P10636; recombinant tau K18 P301L, heparin-induced fibrillization, ThT fluorescence; Potency, µM (highest dose often 57.4 µM), for inactives: at the top dose activity, negative = inhibition, actives largely listed as inhibitors; hit rate 2.1% among 270,000; AID 1460; note: nearly all actives have a fitted effect of over 55% in size
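Heparin-induced fibrillization of the P301L-mutant K18 repeat-domain fragment of human tau was followed by ThT binding in quantitative high-throughput format.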
NPSR antag – neuropeptide S receptor (human) antagonism, cAMP; Q6W5P4; CHO-NPSR cells, cAMP TR-FRET, antagonist mode; Potency, µM (doses to about 38.3 µM), without a hit: at the top dose activity change, negative = inhibition, actives largely listed as inhibitors; hit rate 1% among 220,000; AID 1461; note: nearly all actives have a fitted effect of over 50% in size
Target sequence (Q6W5P4 whole entry, looked up): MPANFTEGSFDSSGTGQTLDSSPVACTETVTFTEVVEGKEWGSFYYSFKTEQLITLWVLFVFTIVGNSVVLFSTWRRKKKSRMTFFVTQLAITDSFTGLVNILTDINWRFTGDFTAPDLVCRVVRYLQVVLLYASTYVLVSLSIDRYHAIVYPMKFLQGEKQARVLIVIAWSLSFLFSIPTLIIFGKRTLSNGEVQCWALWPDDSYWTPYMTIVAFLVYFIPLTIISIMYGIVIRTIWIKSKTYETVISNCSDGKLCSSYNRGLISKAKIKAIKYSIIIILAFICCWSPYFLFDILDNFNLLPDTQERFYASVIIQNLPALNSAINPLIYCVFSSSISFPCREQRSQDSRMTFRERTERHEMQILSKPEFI
Tau fluor counter – counter-screen for tau fibril formation inhibitors. tau K18 P301L Alexa594 fluorescence, heparin fibrillization. Potency, µM (top dose mostly 57.7 µM), inactives show top-dose activity change, negative = decrease. hit rate 0.93% among 280,000; note: nearly all actives have a fitted effect of over 55% in size
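Human tau K18 P301L (15 uM unlabeled, 0.24 uM Alexa 594-labeled) in 100 mM sodium acetate pH 7 with 20 uM heparin, 6 hr at 37 C. ThT 30 uM added, 1 hr ambient; Alexa 594 FP and total fluorescence read at 555/632 nm.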
* = called active by the depositor; ? = inconclusive; / = no result given; ! = a repeat was not active; [ ] = another dose, or the depositor's remark. Calls come from the whole dose curve; as a rule, active = well fitted curve in the direction sought with a large enough effect; inconclusive = small, poorly fitted or top-dose-only effect, or another doubt; inactive = no such curve, though single readings can be large; an effect the other way counts as inactive or inconclusive. % is set by controls: 0 for no effect and ±100 for the full control effect; potency is the fitted concentration of half-maximal effect.

SMILES	Tau FP inhib	KinaseGlo FLuc	Tau ThT inhib	NPSR antag	Tau fluor counter
Cc1c(C)c2c(cc(C)c3c(-c4ccc(Br)cc4)coc32)oc1=O	-2.6%	/	-7.3%	/	-5.7%
O=C(Nc1ccc(N2CCN(c3ncccc3C(F)(F)F)CC2)nc1)c1cccs1	9.4%	/	7.94µM*	?	12.6µM*[quencher]
COc1ccc(C(C)(C)C)cc1NC(=O)Nc1ccc2c(c1)OCO2	?	3.2%	?	-59.0%	14.1µM*[quencher]
COc1cccc2cc(-c3csc(CCn4nc(C)cc4C)n3)c(=O)oc12	4.6%	-5.0%	?	-18.1%[46.1 µM]	-16.0%
Cc1ccc(N/C=C/C(=O)c2ccco2)c(O)c1	1.6%	/	3.55µM*	-0.1%	-22.6%
COc1ccc2ccccc2c1/C=C\C(=O)c1ccccc1	/	-3.5%[7.66 µM]	/	/	/
CCc1ccc(NS(=O)(=O)c2ccc3[nH]cc(C(=O)NC4CCCC4)c(=O)c3c2)cc1	11.2µM*	/	6.6%	/	?
CC(=O)Nc1ccc(N=Cc2c(O)c(C(=O)Nc3ccccc3)cc3ccccc23)cc1	?	?	12.6µM*	-44.2%	-26.5%
O=C1C(=Cc2ccc(Br)o2)C(=O)c2ccccc21	?	-6.5%	6.31µM*	-15.8%	?
CCNc1ccc(Br)cc(C(=O)/C=C/c2ccc(Cl)cc2Cl)c1=O	-15.1%	-3.6%	15.8µM*	-17.4%[46.1 µM]	-29.0%
COc1cc(OC)c2c(=O)c(-c3ccccc3)coc2c1	-4.7%	-5.9%	?	/	-18.9%
O=C(Nc1ccc(N2CCOCC2)cc1)c1cn2ccccc2n1	-2.9%	4.47µM*	?	-2.1%[46.1 µM]	0.0%
CN(C)c1ccc(NC(=O)c2cnsn2)cc1	-2.5%	?	10µM*	12.9%	-20.9%
CC1=NN(c2nc(-c3ccccc3)cs2)C(=O)C1	0.6%	-0.4%	?	3.3%[46.1 µM]	?
CCOc1ccc(NC(=O)N(Cc2ccc(CC)cc2)Cc2cn[nH]c2-c2ccc(OC)cc2)cc1	-0.3%	/	2.4%	/	-10.5%
COc1ccc2c(c1)c1c(c(=O)n(Cc3ccccc3)c(=O)n1Cc1ccc(C)cc1)n2C	3.5%	/	-3.7%	/	-11.0%
CC/C=C\C/C=C\C/C=C\C/C=C\C/C=C\C/C=C\CCC(=O)O	?	-1.1%	15.8µM*!	/	-1.2%
CC1CCC(NC(=O)c2ccc3c(c2)N(Cc2cccc(Cl)c2)C(=O)c2ccccc2S3(=O)=O)CC1 (stereo not drawn)	-13.7%	/	9.5%	/	6.6%
O=C(Cc1cccs1)NC1C(=O)N2C(C(=O)[O-])=C(C[n+]3ccccc3)CSC12 (stereo not drawn)	?	-13.8%	15.8µM*	/	-23.8%
CC#C[C@]1(O)CC[C@H]2[C@@H]3CCC4=CC(=O)CCC4=C3[C@@H](c3ccc(N(C)C)cc3)C[C@@]21C	9.1%	13.7%	-20.7%	12.6µM*	-23.9%
Nc1n[nH]c(C2CC2)c1N=Nc1ccc(Cl)cc1	12.8%	/	10µM*	21.2%	15.8µM*[quencher]
Nc1nc(Nc2ccccc2)nc2ccccc12	-0.3%	11.2µM*	-0.7%	21.7%[46.1 µM]	-12.9%
COc1ccc(/C=C/C(=O)c2ccncc2)c2ccccc12	?	7.0%	15.8µM*	17.3%	-13.1%
CCc1ccc(Nc2cc(C(=O)NCCCN(C)c3ccccc3)c3ccccc3n2)cc1	1.2%	/	-7.7%	/	?
COc1ccc(NCC(=O)Nc2ccc(C#N)cc2)cc1Cl	?	7.3%	?	-8.6%[46.1 µM]	14.1µM*[quencher]
SMILES	Tau FP inhib	KinaseGlo FLuc	Tau ThT inhib	NPSR antag	Tau fluor counter
COc1cc(NC(=O)Nc2cccc(-c3noc(C)n3)c2)cc(OC)c1OC	16.8%	/	?	/	12.6µM*[quencher]
CCc1ccccc1Nc1nn2c(=O)c3ccc(C(=O)NCCC4=CCCCC4)cc3nc2s1	-16.3%	/	?	/	-28.3%
COC(=O)C1=C(C(=O)OC)[C@@H]2N(Cc3ccccc3)c3ccccc3[C@@]23C[C@@H](C(=O)OC)N(S(=O)(=O)c2ccc(Br)cc2)C3=N1	4.1%[11.6 µM]	-11.4%[7.66 µM]	6.3%[11.5 µM]	/	4.1%[11.6 µM]
Clc1ccccc1C(c1ccccc1)(c1ccccc1)n1ccnc1	1.0%	-1.6%	?	5.01µM*	-13.3%
COc1ccc(-c2csc(Nc3cccnc3)n2)cc1	?	3.0%	?	?	?
CCOc1ccc(NS(=O)(=O)c2ccc3[nH]cc(C(=O)N(C)C4CCCCC4)c(=O)c3c2)cc1	-0.3%	/	-1.9%	/	-19.4%
Cc1ccc(N2C(=O)CSC23C(=O)N(CC(=O)Nc2ccccc2F)c2ccccc23)cc1C (stereo not drawn)	-14.2%	/	0.2%	/	-17.1%
O=C(N/N=C/c1ccc(Br)s1)c1c[nH]c2ccccc12	0.5%	-0.7%	12.9%	-25.9%	?
CCOC(=O)c1c(C)oc2nc(C)nc(NCc3ccccc3OC)c12	3.3%	/	-8.6%	/	-9.1%
CCCCCCCC1=CC2=C(Cl)C(=O)C(C)(OC(C)=O)C(=O)C2=CN1C (stereo not drawn)	-12.7%	-1.0%	?	/	-23.0%
CCOc1ccc(/C=C/C(=O)c2cccs2)cc1	-4.6%	14.1µM*	?	/	?
CCN1CCN(C(=O)CCc2nnc(CCCCc3ccccc3)o2)[C@@H](C)C1=O	-0.2%	-2.6%	-1.2%	-14.8%	-0.8%
Cc1ccc(NC(=O)Nc2ccc3nc(N4CCN(C)CC4)cc(C)c3c2)cc1C	3.3%	/	8.91µM*	/	4.47µM*[quencher]
O=C1C(C=Nc2ccc(F)cc2)=C(O)c2ccccc21	4.2%	?	-13.2%	1.7%	-4.1%
NS(=O)(=O)c1ccc(NC2=CC(c3ccc([N+](=O)[O-])cc3)N(c3ccc(S(N)(=O)=O)cc3)C2=O)cc1 (stereo not drawn)	-14.5%	/	?	-4.3%	12.6µM*[quencher]
CCN(CC)c1ccc(N=Cc2ccc(N(CC)CC)cc2O)cc1	?	15.0%	?	-14.9%[46.1 µM]	?
Cc1ccc(-n2nc(-c3ccc(OC(F)(F)F)cc3)cc2N)cc1C	8.6%	/	?	8.2%	11.2µM*[quencher]
O=C(Cc1c[nH]c2ccccc12)N/N=C/c1ccccc1O	-4.5%	/	?	1.9%	-23.7%
CCOC(=O)C1=C(C)N=c2s/c(=C3/C(=O)Nc4ccccc43)c(=O)n2C1c1ccc(C)cc1 (stereo not drawn)	3.0%	-7.8%	-5.6%	?	-3.4%
Cc1cc(C)n(CCc2nc(-c3ccco3)cs2)n1	?	-3.4%	35.5µM*	-7.7%[46.1 µM]	-22.2%
Cc1ccccc1N1C(=O)C(Cl)=C(N2CCCCCC2)C1=O	?	12.7%	?	-13.7%[46.1 µM]	-25.3%
O=C1c2ccccc2C(=O)c2c(Nc3cc4c5c(ccc6c7ccc8c9c(cc(Nc%10cccc%11c%10C(=O)c%10ccccc%10C%11=O)c(c3c56)c97)-c3ccccc3C8=O)C(=O)c3ccccc3-4)cccc21	/	-3.6%[7.66 µM]	/	/	/
O=C(O)/C=C1\NC(=O)c2ccccc21	5.2%	1.4%	-16.5%	-1.8%[46.1 µM]	-10.7%
COc1ccc(CCn2cnc3c([nH]c4ccccc43)c2=O)cc1	-4.7%	/	-17.2%	9.5%	-13.4%
CCN(CCO)c1ccc(N=Nc2cc(C)[nH]n2)cc1	12.3%	/	10µM*	-13.7%	-15.2%
CCCCc1ccc(NC(=S)Nc2ccc(Nc3ccc(OC)cc3)cc2)cc1	?	0.3%	8.91µM*	-24.8%	7.94µM*[quencher]
